Data from PubChem BioAssay AID504850 (National Center for Advancing Translational Sciences (NCATS), 2011).
Screen size: about 2,300 compounds; about 1,200 (52%) were called active. Not shown: some 34% with an inconclusive outcome. The set was probably picked from earlier hits. Some of the results follow. Values without a mark were called inactive. Calls come from the whole dose curve; as a rule, active = well fitted inhibition curve with a large enough effect; inconclusive = small, poorly fitted or top-dose-only effect, or effect the other way; inactive = no such curve, though single readings can be large or run the other way.

Experiment: Confirmation screen for delayed death inhibitors of the malarial parasite plastid, 48 hour incubation; note: nearly all actives have a fitted effect of over 65% in size
Details: P. falciparum-infected erythrocytes, luciferase growth; series mostly up to 28.7 µM; activity change, negative = inhibition: at the top concentration
Outline: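 Single-generation (48 h, 37 C) exposure of integrated firefly luciferase-reporter P. falciparum in red cells, 0.1% parasitemia at 2% hematocrit, Albumax-supplemented RPMI. Falling luciferase signal marks parasite growth inhibition.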
% is set by controls: 0 for no effect and ±100 for the full control effect; potency is the fitted concentration of half-maximal effect.

Row | SMILES | Potency | activity change, negative = inhibition
1 | CN(Cc1c(C(=O)N/N=C/c2cccc(O)c2)nnn1-c1nonc1N)c1ccccc1 | – | 1.84%
2 | C[C@@H]1[C@H](O)C[C@@]23COC(=O)C2=CCCC3[C@@]1(C)CCC1COC(=O)C1 (stereo partly specified) | – | -24.3%
3 | CCN(CC)c1ccc(/C=N/Nc2nc3ccccc3[nH]2)cc1 | 2.82 µM (active) | –
4 | Nc1nonc1-n1nnc(C(=O)N/N=C/c2ccc(Cl)cc2)c1-c1ccc2c(c1)OCO2 | 0.0562 µM (active) | –
5 | Cc1cccc(N2CCN(C(=O)C3CCN(c4ncnc5c4nc4n5CCCCC4)CC3)CC2)c1C | 14.1 µM (active) | –
6 | CC(CCc1ccccc1)NC(=O)COC(=O)c1ccc(S(C)(=O)=O)c([N+](=O)[O-])c1 (stereo unspecified) | – | -31.9%
7 | Cc1ccc(C(=O)NNc2c3ccccc3nc3ccccc23)cc1 | 15.8 µM (active) | –
8 | CCOc1ccc2c(c1)OC(c1ccccc1)(C(F)(F)F)NC2=O (stereo unspecified) | 2 µM (active) | –
9 | CC(C)(C)OC(=O)[C@H]1[C@H](c2ccc([N+](=O)[O-])cc2)C2(C(=O)c3ccccc3C2=O)C2c3ccccc3C=NN21 (stereo partly specified) | 4.47 µM (active) | –
10 | CCOc1ccccc1NC(=O)/C(C#N)=C/c1cccnc1 | 14.1 µM (active) | –
11 | COc1ccc(CC(=O)NNC(=O)CN(C)S(=O)(=O)c2ccc(Cl)cc2)cc1OC | – | -28.2%
12 | Cc1onc(-c2c(Cl)cccc2Cl)c1C(=O)N=C(N)N1CC(C)OC(C)C1 (stereo unspecified) | 11.2 µM (active) | –
13 | COc1cccc(COC(=O)C2CC(=O)N(Cc3ccco3)C2)c1OC (stereo unspecified) | – | -19.1%
14 | Cc1ccc[n+](CC(=O)Nc2ccc(C)c(C)c2)c1 | 14.1 µM (active) | –
15 | O=C(/C=C/c1ccccc1Cl)c1ccccc(=O)c1O | 10 µM (active) | –
16 | CCOC(=O)N1CCN(C(=O)c2ccc3c(c2)N(Cc2cc(C)ccc2C)C(=O)c2ccccc2S3=O)CC1 (stereo unspecified) | 4.47 µM (active) | –
17 | CN(Cc1ccccc1)C(=O)c1ccc(NC(=O)Cc2cccc(NC(=O)C3CCCN(C(=O)CCc4ccccc4)C3)c2)cc1 (stereo unspecified) | 7.08 µM (active) | –
18 | Cc1ccc(C(=O)N/C(=C\c2ccc(-c3ccc(Cl)cc3)o2)C(=O)NCCCN(C)C)cc1 | 3.98 µM (active) | –
19 | CCOc1ccc(-c2c(C(=O)N/N=C/c3ccc(OC(C)C)cc3)nnn2-c2nonc2N)cc1 | 15.8 µM (active) | –
20 | Cc1cccc(NC(=O)[C@H](Cc2c[nH]c3ccccc23)NC(=O)[C@@H]2Cc3ccccc3CN2)c1 | 10 µM (active) | –
21 | COc1ccc(/C=C/C(=O)c2ccc(NS(=O)(=O)c3ccc(C)cc3)cc2)cc1O | 7.94 µM (active) | –
22 | CCOCCCNC(=S)N1CCN(c2nc(-c3ccccc3)cs2)CC1 | 11.2 µM (active) | –

Row | SMILES | Potency | activity change, negative = inhibition
23 | Cc1ccc(C)c(/C=C/C(=O)c2ccccc(=O)c2O)c1 | 14.1 µM (active) | –
24 | COc1ccc(/C=C2\N=C(SC)N(c3ccccc3OC)C2=O)cc1 | 14.1 µM (active) | –
25 | COc1ccc(NC(=O)CCCn2cc([N+](=O)[O-])cn2)cc1 | – | -1.74%
26 | COc1ccc(CN2CCC(Oc3ccc(C(=O)NCc4ccccn4)cc3)CC2)c(F)c1 | 12.6 µM (active) | –
27 | Cc1ccc2cc(C)c(SCC(=O)NCc3ccco3)nc2c1 | – | -22.8%
28 | COc1ccc(C(=O)CSc2nnc(C3CCCCC3)n2N)c(OC)c1 | 8.91 µM (active) | –
29 | Cc1ccc(C(=O)NC2CCCCC2)cc1S(=O)(=O)N1CCCC1 | 11.2 µM (active) | –
30 | CC(=O)c1ccc(N/N=C(/C(N)=O)C2=NC(C)(C)Cc3ccccc32)cc1 | 7.08 µM (active) | –
31 | CN(CCc1ccccn1)C(=O)c1ccc(OC2CCN(CCc3ccccc3)CC2)cc1 | 14.1 µM (active) | –
32 | C=CCn1cccc(/C=C/C(=O)c2ccc(C(C)(C)C)cc2)c1=S | 1.26 µM (active) | –
33 | COc1cccc(/C=N/NC(=O)c2nc(-c3ccccc3)cc(-c3ccccc3)n2)c1O | 6.31 µM (active) | –
34 | Cc1ncc(CO)c(/C=N/NC(=S)Nc2ccc(F)cc2)c1O | 12.6 µM (active) | –
35 | CC(=O)Nc1cccc(C(=O)/C=C/c2ccc(C)cc2)c1 | 15.8 µM (active) | –
36 | COc1ccc(CCC(C)N2CCC(Oc3ccc(C(=O)N4CCCC4)cc3)CC2)cc1 (stereo unspecified) | 12.6 µM (active) | –
37 | Cc1c(OCC(=O)NCc2cccnc2)ccc2c3c(c(=O)oc12)CCCC3 | 10 µM (active) | –
38 | CO[C@H](C(=O)[C@@H](O)[C@@H](C)O)C1Cc2cc3cc(O[C@H]4C[C@@H](O[C@H]5C[C@@H](O)[C@H](O)[C@@H](C)O5)[C@@H](O)[C@@H](C)O4)c(C)c(O)c3c(O)c2C(=O)[C@H]1O[C@H]1C[C@@H](O[C@H]2C[C@@H](O[C@H]3C[C@](C)(O)[C@H](O)[C@@H](C)O3)[C@H](O)[C@@H](C)O2)[C@H](O)[C@@H](C)O1 (stereo partly specified) | 0.562 µM (active) | –
39 | O=S1(=O)C=C(Sc2nnc(-c3ccccc3)o2)c2ccccc21 | 12.6 µM (active) | –
40 | Cc1nc([N+](=O)[O-])c(Br)n1CC(=O)c1ccc(F)cc1 | 12.6 µM (active) | –
41 | COc1cc2cc(CN(Cc3cccs3)C(=S)Nc3ccc(C)cc3)c(=O)[nH]c2cc1OC | 10 µM (active) | –
42 | CCOc1ccc(S(=O)(=O)N2CCN(C(=O)CCOc3ccccc3C)CC2)cc1 | 12.6 µM (active) | –
43 | C=CCNC(=O)c1onc(CSc2cccc3ccccc23)c1C(=O)O | – | 13.7%
44 | COc1ccc(-n2c(C)cc(C(=O)COC(=O)Cc3n[nH]c(=O)c4ccccc34)c2C)cc1 | 5.62 µM (active) | –

Row | SMILES | Potency | activity change, negative = inhibition
45 | CC(C)/C=C/CN1CCN(CCCc2ccccc2)C(CCO)C1 (stereo unspecified) | 12.6 µM (active) | –
46 | CCOc1ccc(CNC(=O)c2cc3oc4ccccc4c3n2C)cc1 | – | 1.62%
47 | ClC(/C=N/n1cnnc1)=C/c1ccccc1 | 14.1 µM (active) | –
48 | CCC[C@H]1C[C@H](C(=O)N[C@@H]([C@H]2O[C@@H](SC)[C@@H](O)[C@@H](O)[C@@H]2O)[C@H](C)Cl)N(C)C1 | 0.631 µM (active) | –
49 | CCc1ccc(N/C(SCc2cccc(F)c2)=C(/C#N)C(=O)NCc2ccco2)cc1 | 10 µM (active) | –
50 | CC(C)C[C@@H](NC(=O)[C@H](Cc1ccccc1)NC(=O)c1cnccn1)B(O)O | 0.178 µM (active) | –
51 | CC[N+](CC)(CC)CCCCOc1ccc2c(c1)C(=O)c1cc(OCCCC[N+](CC)(CC)CC)ccc1-2 | 0.0398 µM (active) | –
52 | COc1ccc2nc3oc(C(=O)NCc4cccs4)cc3cc2c1 | 3.55 µM (active) | –
53 | O=C(NC(=C(Cl)Cl)S(=O)(=O)c1ccc(Cl)cc1)c1ccccc1 | – | -9.33%
54 | O=C(N/N=C/c1ccc([N+](=O)[O-])cc1)c1cccc(N2CCCC2=O)c1 | 11.2 µM (active) | –
55 | C[C@@H]1CCC2[C@@H](C)[C@@H](O)O[C@@H]3O[C@@]4(C)CC[C@@H]1[C@@]23OO4 (stereo partly specified) | 0.0251 µM (active) | –
56 | CC(=O)/C=C/c1ccc2ccccc2n1 | 12.6 µM (active) | –
57 | CC1C/C(=C/c2ccncc2)C(=O)/C(=C/c2ccncc2)C1 (stereo unspecified) | 3.98 µM (active) | –
58 | COc1ccc2nc3cc(Cl)ccc3c(Nc3cc(C(C)C)c(O)cc3C)c2c1 | 0.0224 µM (active) | –
59 | CCOC(=O)c1c(S(=O)(=O)NCC(=O)Nc2cccc(C)c2C)c(C)n(C)c1C | – | -28.7%
60 | Cc1ccc(C(=O)OCc2nnc(-c3ccc(Br)cc3)o2)cc1 | – | -7.51%
61 | CC(c1ccco1)N(C(=O)c1cc(Cl)cc(Cl)c1)c1ccccn1 (stereo unspecified) | 11.2 µM (active) | –
62 | CN(CCNC(=O)c1ccc(CS(=O)(=O)c2ccc(Br)cc2)o1)CCc1ccccc1 | 4.47 µM (active) | –
63 | O=C(CN1CCCCC1)N/N=C/c1ccc(Cl)cc1 | – | 4.48%
64 | COc1ccc(C(=O)NC2CC2)cc1OC1CCN(C/C=C/c2ccccc2)CC1 | 8.91 µM (active) | –
65 | CCOC(=O)c1ccc2c(c1)n(CC)c(/C=C/N(C)c1ccccc1)[n+]2CC | 0.447 µM (active) | –
66 | S=C(Nc1ccccc1Cl)N(Cc1ccccc1)Cc1cccnc1 | 12.6 µM (active) | –

Row | SMILES | Potency | activity change, negative = inhibition
67 | COc1ccc(OC)c(NC(=O)c2ccccc2N(C)S(=O)(=O)c2ccc(C)cc2)c1 | 14.1 µM (active) | –
68 | O=C(Nc1ccc(O)cc1)C1CC=CCC1 (stereo unspecified) | 7.94 µM (active) | –
69 | O=S(=O)(NCC(O)c1ccccc1)c1cc(Cl)sc1Cl (stereo unspecified) | – | 4.3%
70 | O=C(O)c1nn(CCSc2ccccc2F)c(=O)c2ccccc12 | – | -22.8%
71 | Cc1cccc(N/N=C(\C(N)=O)C2=NC(C)(C)Cc3ccccc32)c1 | 4.47 µM (active) | –
72 | COc1ccc2nc3sc(C(=O)NCCN4CCc5ccccc5C4)cc3cc2c1 | 8.91 µM (active) | –
73 | CCOc1c(Cl)cc(C(=O)Nc2ccccc2C(=O)O)cc1Cl | – | -9.43%
74 | O=C(C1CCC1)N1CCc2cc(S(=O)(=O)NCc3ccco3)ccc21 | – | 22.7%
75 | CCOc1ccccc1NC(=O)C(CC)Sc1nc2ccsc2c(=O)n1CCC(=O)O (stereo unspecified) | 12.6 µM (active) | –
76 | COc1cccc(C(=O)NNc2c3ccccc3nc3ccccc23)c1 | 10 µM (active) | –
77 | COc1ccc(NC(=O)c2ccc(CN3CCN(c4ccccc4)CC3)cc2)cc1OC | 10 µM (active) | –
78 | CCCc1c(CC)c(=N)c2ccccc2n1C | 0.282 µM (active) | –
79 | C=C1C(=O)O[C@@H]2[C@H]1CC[C@H](C)[C@]1(O)CCC(=O)[C@@]21C | 12.6 µM (active) | –
80 | COc1cc(CNC(=O)CCn2nc(C)c3c(C)n(-c4ccccc4)nc3c2=O)cc(OC)c1OC | 12.6 µM (active) | –
81 | Cc1ccc2cc3cc(C(=O)NCCCN4CCCC4=O)oc3nc2c1 | 3.16 µM (active) | –
82 | Cc1cccc(-n2ccc(=O)c(C(=O)Nc3ccc(S(=O)(=O)N4CCOCC4)cc3)n2)c1 | 11.2 µM (active) | –
83 | COc1ccccc1NC(=O)c1ccc2nc(-c3ccccc3)c(-c3ccccc3)nc2c1 | – | 1.49%
84 | COc1ccccc1-n1nnnc1S(=O)(=O)Cc1ccc(Cl)cc1 | 12.6 µM (active) | –
85 | CC(=O)O[C@H]1C(=O)[C@@]2(C)[C@H]([C@H](OC(=O)c3ccccc3)[C@]3(O)C[C@H](OC(=O)[C@H](O)[C@@H](NC(=O)c4ccccc4)c4ccccc4)C(C)=C1C3(C)C)[C@]1(OC(C)=O)CO[C@@H]1C[C@@H]2O | 0.501 µM (active) | –
86 | Cc1cc(C)cc(NC(=O)c2cccnc2)c1 | – | -20.6%
